In PubChem BioAssay (NCI) one finds growth inhibition data, which are given here for 39 molecules.

Assay [1] can be described thus: NCI Yeast Anticancer Drug Screen. Data for the rad50 strain (AID 155).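 Note: 0% = growth of vehicle-only cultures of the same strain.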 The following applies: S. cerevisiae rad50 strain growth inhibition; at 50.0 µM; stronger effect = higher value. Put shortly:
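Vehicle-treated cultures provide the reference for the growth inhibition reported for compound-exposed, repair-deficient yeast.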

Assay [2] is described as follows: NCI Yeast Anticancer Drug Screen. Data for the mec2-1 strain (AID 157). The following applies: S. cerevisiae mec2-1 strain, at 50.0 µM, stronger effect = higher value. In outline:
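Compounds were applied to mec2-1 yeast cells. Their growth was then compared with that of vehicle-treated cultures to give growth inhibition.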

A short description of assay [3]: NCI Yeast Anticancer Drug Screen. Data for the sgs1 mgt1 strain (AID 161).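 Note: 0% = growth of cultures given vehicle only.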 The following applies: S. cerevisiae sgs1 mgt1 strain, at 50.0 µM, stronger effect = higher value. Put shortly: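 This yeast growth screen uses a strain with defined DNA-repair lesions; compound-treated growth is compared with vehicle-treated growth.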
Assay [4] in a line: NCI Yeast Anticancer Drug Screen. Data for the cln2 rad14 strain (AID 165).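 Note: 0% = growth equal to vehicle treated cultures.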 The conditions noted are these: S. cerevisiae cln2 rad14 strain, at 50.0 µM, stronger effect = higher value. Put shortly: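 Strain: cln2 rad14 yeast, altered in cell cycle control and DNA damage repair. Read-out: growth inhibition vs vehicle.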
Assay [5] is described as follows: NCI Yeast Anticancer Drug Screen. Data for the bub3 strain (AID 167). The conditions noted are these: S. cerevisiae bub3 mutant strain, at 50.0 µM, stronger effect = higher value. Put shortly:
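Mutant yeast screening strain plus compound; vehicle-treated cultures serve as the 0% inhibition reference.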

Assay [6] can be described thus: NCI Yeast Anticancer Drug Screen. Data for the mlh1 rad18 strain (AID 175). The conditions noted are these: S. cerevisiae mlh1 rad18 strain growth inhibition; at 50.0 µM; stronger effect = higher value. In outline: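 A repair-deficient yeast strain is exposed to test compound, and growth is scored relative to vehicle-treated controls.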

This is part of a sample that, as a whole, favours compounds with a hit. Of some 79,000 tested, about 15% had one in any assay. A number with no mark means an inactive call. The source made the active and inactive calls. Cut-off read from the data, not from the text of the source: active = growth inhibition above about 70%; inactive = the rest.

With `Cc1cn(CCCn2cnc3c(=O)[nH]cnc32)c(=O)[nH]c1=O`, the growth inhibition in assay [1] is -13.1%; in assay [2], -22.1%; in assay [3] it was -16.7%; in assay [4], -3.15%; in assay [5] it was -21.6%; in assay [6] it was -3.25%.

For the molecule `CCC(CCCN)Nc1cc(OC)cc2c(C)ccnc12` (centres undefined), the growth inhibition in assay [1] was -53.9%; in assay [2], -3.1%; in assay [3], 1.75%; in assay [4] it was -4.5%; in assay [5], 21.2%; in assay [6], -21.2%.

As for `CCCCNC(=O)OCCN(C)CCOC(=O)NCCCC`, the growth inhibition is -15.7% in assay [1]; -21.9% in assay [2]; -17.2% in assay [3]; 3.05% in assay [4]; 6.2% in assay [5]; 3.55% in assay [6].

In the case of `CCC(Br)C(=O)Nc1ccccc1C` (centres undefined), the growth inhibition in assay [1] is 27%; in assay [2], 3.25%; in assay [3] it was 6.75%; in assay [4], -14.2%; in assay [5], 20.6%; in assay [6], 0.4%.

Take `NC(=S)N/N=C/c1ccc(Cl)cc1Cl`: the growth inhibition is 65.7% in assay [1]; 42.5% in assay [2]; 35.9% in assay [3]; 28.3% in assay [4]; 45.2% in assay [5]; 38.7% in assay [6].

For the molecule `CCCCCCCCC(=O)c1ccc(N=Nc2ccc(OCC)cc2)cc1`, the growth inhibition in assay [1] was -6%; in assay [2], 12.9%; in assay [3] it was -5.5%; in assay [4], -8.55%; in assay [5], 3.15%; in assay [6] it was -14.8%.

For the molecule `Cc1cc(C)n2ncc(Br)c2n1`, the growth inhibition in assay [1] is 26.2%; in assay [2] it was 13.1%; in assay [3], 14.2%; in assay [4], -35%; in assay [5], 12.9%; in assay [6] it was 8.15%.

On to `CC(=O)Oc1ccc2c(c1)c1c(OC(C)=O)c(N(C)C(C)=O)cc(OC(C)=O)c1n2C`, for which the growth inhibition in assay [1] was 22.4%; in assay [2], -0.65%; in assay [3], 3.85%; in assay [4] it was 12.4%; in assay [5] it was -3.7%; in assay [6] it was 5.6%.

`COc1ccc(C(SCC(N)C(=O)O)(c2ccccc2)c2ccccc2)cc1` (centres undefined): the growth inhibition is 32.8% in assay [1]; -11.7% in assay [2]; 37% in assay [3]; -42.4% in assay [4]; 10.8% in assay [5]; 54.6% in assay [6].

In the case of `O=C(O/N=C(\c1ccccc1)C(Br)c1ccccc1)c1ccccc1` (centres undefined), the growth inhibition in assay [1] is -2.75%; in assay [2], 10.2%; in assay [3], 2.9%; in assay [4], -2.05%; in assay [5], 8.4%; in assay [6] it was -2.55%.

Take `O=CCCc1ccccc1`: the growth inhibition in assay [1] was 31.6%; in assay [2] it was -22.1%; in assay [3] it was -22.2%; in assay [4] it was -29.6%; in assay [5] it was 22%; in assay [6], 56.1%.

Regarding `CCOC(=O)C(O)(C#CC(C)C)C1CCCC1` (centres undefined), the growth inhibition was -15% in assay [1]; 13% in assay [2]; -4.65% in assay [3]; 5% in assay [4]; -6.4% in assay [5]; -6.65% in assay [6].

Take `C[C@H](CCc1nc(C#N)c(N)o1)[C@H]1CC[C@H]2[C@@H]3CCC4C[C@@H](O)CC[C@]4(C)[C@H]3C[C@@H](O)[C@]12C` (some centres undefined): the growth inhibition in assay [1] is 87% (active); in assay [2], 91.6% (active); in assay [3], 86% (active); in assay [4], 87.7% (active); in assay [5], 84% (active); in assay [6], 46%.

As to `CC(C)CCCC(C)C1CCC2C3CC=C4CC(OCCC(C)C)CCC4(C)C3CCC12C` (centres undefined), the growth inhibition in assay [1] was 55.5%; in assay [2], 66.7%; in assay [3], 29.4%; in assay [4] it was 84.3% (active); in assay [5], 98.1% (active); in assay [6], 90.4% (active).

On to `N#C/C(=C\NC(=S)C(N)=S)C(=O)c1ccc2ccccc2c1`, for which the growth inhibition in assay [1] was 40.4%; in assay [2] it was 30.3%; in assay [3], 40.5%; in assay [4], 33.5%; in assay [5], 24.3%; in assay [6], 50.9%.

In the case of `CC/C(=N\NC(=O)c1ccncc1)c1ccc(Cl)cc1`, the growth inhibition in assay [1] is 1.1%; in assay [2], 9.05%; in assay [3], -3.15%; in assay [4], 17.9%; in assay [5], 2.9%; in assay [6], -1.95%.

In the case of `O=C(Oc1ccc2c(=O)cc(-c3ccccc3)oc2c1OC(=O)c1ccccc1)c1ccccc1`, the growth inhibition in assay [1] was 3%; in assay [2] it was 7.6%; in assay [3], -0.85%; in assay [4], -3.15%; in assay [5], -14.1%; in assay [6], 3%.

`ClCCOCc1ccc(Cl)c(Cl)c1`: the growth inhibition in assay [1] was 8.8%; in assay [2], -16.9%; in assay [3], 6.15%; in assay [4] it was -13.5%; in assay [5] it was -18%; in assay [6], 9%.

As to `Cc1cc(C)n(/N=C/c2ccccc2[N+](=O)[O-])c(=O)c1C#N`, the growth inhibition in assay [1] was 4.65%; in assay [2], 9.4%; in assay [3] it was -2.75%; in assay [4] it was -0.25%; in assay [5], -2.35%; in assay [6], -6.85%.

Consider `COc1ccc(/C(C)=N/NC(N)=S)cc1OC`, for which the growth inhibition in assay [1] was 6.65%; in assay [2], -17.9%; in assay [3], 2.45%; in assay [4], 16%; in assay [5], -13.3%; in assay [6], 3.45%.

For `Cc1ccc(CNC(=O)Nc2cccc(Cl)c2)cc1C`, the growth inhibition in assay [1] is 6.05%; in assay [2], 15.5%; in assay [3], 7.05%; in assay [4] it was 1.3%; in assay [5] it was 16.8%; in assay [6], 5.35%.

For `CCC(C)C1NC(=S)N(c2ccccc2)C1=O` (centres undefined), the growth inhibition in assay [1] is -8.65%; in assay [2] it was 7.05%; in assay [3], -18.1%; in assay [4], -0.55%; in assay [5], -9%; in assay [6], -30.4%.

As for `NNc1ccc(S(=O)(=O)O)cc1Cl`, the growth inhibition in assay [1] is 8.35%; in assay [2], -14.4%; in assay [3], 3.05%; in assay [4], 4.7%; in assay [5], 15.7%; in assay [6], 2.45%.

Regarding `CCOC(=O)CN=C1NNS(=O)(=O)c2ccccc21`, the growth inhibition in assay [1] is 3.55%; in assay [2], -17.4%; in assay [3] it was -10.2%; in assay [4], 28.4%; in assay [5], -23.1%; in assay [6], 6.35%.

`CCCC1(c2ccccc2)OCC(CO)O1` (centres undefined): the growth inhibition is 15% in assay [1]; 9.35% in assay [2]; -17.4% in assay [3]; 6.4% in assay [4]; 4.1% in assay [5]; 4.25% in assay [6].

For `Nc1cccc(CC(NC(=O)c2ccccc2)C(=O)O)c1` (centres undefined), the growth inhibition in assay [1] was -16.4%; in assay [2], 2.1%; in assay [3] it was 12.1%; in assay [4], -4.3%; in assay [5], 28.6%; in assay [6], -22.7%.

`CCCCCCCCCCCCCCC(CCCCCCCCCCCCCC)c1ccccc1`: the growth inhibition is 38.4% in assay [1]; -1.25% in assay [2]; 11.6% in assay [3]; -29.4% in assay [4]; -2.65% in assay [5]; 12.2% in assay [6].

Turning to `COc1cc(OC)c(C(C)=O)c(O)c1OC`, the growth inhibition in assay [1] is 2.75%; in assay [2], 1.05%; in assay [3] it was 10.9%; in assay [4], 10.6%; in assay [5], 11.1%; in assay [6], 15.2%.

Consider `CCC(C)C(O)CC` (centres undefined), for which the growth inhibition in assay [1] was -9.5%; in assay [2] it was -8.55%; in assay [3] it was 2.3%; in assay [4] it was 19.4%; in assay [5], 7.6%; in assay [6] it was -16.2%.

Turning to `O=C1c2ccccc2S(=O)N1OCc1ccccc1` (centres undefined), the growth inhibition in assay [1] was -0.85%; in assay [2], 0.75%; in assay [3] it was 15.4%; in assay [4] it was -16.6%; in assay [5] it was 0.95%; in assay [6], 9.6%.

Turning to `CC1CCCCN1CCCO` (centres undefined), the growth inhibition in assay [1] was 14.6%; in assay [2], -32.4%; in assay [3] it was -22.1%; in assay [4], 3.05%; in assay [5] it was -14.6%; in assay [6], 17.4%.

Take `CC(C)C1CCC2(C)C(CCC3C4(C)CCCC32OC4=O)C1` (centres undefined): the growth inhibition in assay [1] is -17.7%; in assay [2] it was -13.6%; in assay [3], -4.8%; in assay [4] it was -27.2%; in assay [5], -0.15%; in assay [6] it was 23.7%.

For `O=C(O)C(=N\Nc1ccccc1)/C(=N\Nc1ccccc1)C(=O)O`, the growth inhibition in assay [1] is 30.7%; in assay [2], -6.25%; in assay [3], 33.9%; in assay [4], 21.8%; in assay [5], 24.2%; in assay [6] it was 7.3%.

For the molecule `CCCCOC(=O)C(C)OP(=O)(OC(C)C(=O)OCCCC)OC(C)C(=O)OCCCC` (centres undefined), the growth inhibition in assay [1] is -19.4%; in assay [2], -5%; in assay [3], 9.5%; in assay [4] it was -26.1%; in assay [5], -0.3%; in assay [6], 16.2%.

Take `COc1ccc(C2SC(N)=Nc3c2c(C)nn3C(=O)c2ccc(Cl)cc2)cc1` (centres undefined): the growth inhibition in assay [1] is 3.7%; in assay [2] it was -14.8%; in assay [3], 22.6%; in assay [4] it was -18.1%; in assay [5], -11.3%; in assay [6], 7.8%.

Turning to `C[Si](C)(C)N1N=NC2C(=O)N(c3ccccc3)C(=O)C21` (centres undefined), the growth inhibition in assay [1] is -10.4%; in assay [2], -0.5%; in assay [3] it was -13.4%; in assay [4], 0.1%; in assay [5] it was 0.4%; in assay [6], -7.4%.

Regarding `CCc1n[nH]c(=O)n1N1C(=O)CCC1=O`, the growth inhibition was 4.25% in assay [1]; 18.4% in assay [2]; -11.7% in assay [3]; 5.4% in assay [4]; -23.8% in assay [5]; 23.2% in assay [6].

On to `Cc1ccc(/C=C/c2ccc3ccccc3c2)cc1`, for which the growth inhibition is -6.6% in assay [1]; -9.3% in assay [2]; 9.05% in assay [3]; -14.6% in assay [4]; -4.8% in assay [5]; -3.85% in assay [6].

For the molecule `O=C(O)C(CCl)(CCl)CCl`, the growth inhibition in assay [1] was 19.4%; in assay [2] it was 1.3%; in assay [3] it was 1.05%; in assay [4], 17.6%; in assay [5] it was 13.8%; in assay [6] it was 15.2%.
